# Measurements reported in PubChem BioAssay (EPA / NIEHS).
# Calls of active or inactive are those of the source. The calls were made as follows: active = hit-call score of the fitted dose curve at least 0.9, where 1 is the maximum; inactive = score below 0.9.
# Molecular target: rat CYP2A1, Cyp2a1 (gene 24894) (UniProt P11711)
# Test: NVS_ADME_rCYP2A1: NovaScreen (NVS) CYP450-related Enzyme Activity (ADME) Assay for rat CYP2A1 (AID 2283114)
# Protocol: NVS_ADME_rCYP2A1 is a biochemical, single-readout assay that uses extracted gene-proteins in a cell-free assay. Measurements were taken 0.75 hour after chemical dosing in a 96-well plate.NVS_ADME_rCYP2A1 is one of one assay component(s) measured or calculated from the NVS_ADME_rCYP2A1 assay. It is designed to make measurements of enzyme activity, a form of enzyme reporter, as detected with fluorescence intensity signals by Fluorescence technology.Data from the assay component NVS_ADME_rCYP2A1 was analyzed into 1 assay endpoint. This assay endpoint, NVS_ADME_rCYP2A1, was analyzed in the positive analysis fitting direction relative to Acetonitrile as the negative control and baseline of activity. Using a type of enzyme reporter, loss-of-signal activity can be used to understand changes in the enzymatic activity as they relate to the gene Cyp2a1. Furthermore, this assay endpoint can be referred to as a primary readout, because this assay has produced multiple assay endpoints where this one serves a enzymatic activity function. To generalize the intended target to other relatable targets, this assay endpoint is annotated to the cyp intended target family, where the subfamily is xenobiotic metabolism.
# Binding assays used specific radioligands (tritiated, iodinated) with non-radioactive competitive displacement ligands in agonist or antagonist protocols (as indicated) and various reference compounds and inhibitors to titrate specific binding to receptors and transporters. Most enzyme assays (CYPs, kinases, phosphatases, proteases, HDACs) used recombinant protein and specific substrates (fluorescence mostly, some colorimetric and radioactive) and inhibitors, followed by a biochemical separation of substrate and product. All assays for the biochemical HTS were initially run in duplicate at a single concentration (10 uM for CYP450 assays and 25 uM for all others). Assay-chemical combinations meeting a pre-defined threshold (e.g., 30% inhibition and other criteria defined below) were then run in singleton concentration-response format with maximum concentration of 20 uM for CYPs and 50 uM for all others. Each assay was run with positive and negative controls, and concurrent controls on every plate. The follow-up (secondary) screen tested active chemical-pairs in concentration series, as well as a few additional assays not tested in the primary screen, some selected negative inactives, and several cases re-run in the concentration series for confirmatory purposes.
# rat CYP2A1, Cyp2a1 (gene 24894), sequence (P11711 whole entry, looked up): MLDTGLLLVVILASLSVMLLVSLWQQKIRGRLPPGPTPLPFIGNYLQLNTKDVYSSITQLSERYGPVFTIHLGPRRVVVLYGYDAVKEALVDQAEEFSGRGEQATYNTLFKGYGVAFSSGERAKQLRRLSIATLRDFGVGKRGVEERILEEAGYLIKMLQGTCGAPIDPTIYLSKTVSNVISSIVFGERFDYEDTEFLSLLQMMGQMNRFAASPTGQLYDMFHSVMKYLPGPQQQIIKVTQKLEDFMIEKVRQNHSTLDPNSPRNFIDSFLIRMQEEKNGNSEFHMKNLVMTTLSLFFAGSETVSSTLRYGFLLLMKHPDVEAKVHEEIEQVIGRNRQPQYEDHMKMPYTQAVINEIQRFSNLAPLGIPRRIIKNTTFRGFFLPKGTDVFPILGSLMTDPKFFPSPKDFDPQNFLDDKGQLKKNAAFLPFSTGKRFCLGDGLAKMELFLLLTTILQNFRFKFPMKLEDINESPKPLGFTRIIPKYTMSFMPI
SMILES,AC50,outcome
CC1(C(=O)Nc2ccc(O)c(Cl)c2Cl)CCCCC1,1800 nM (active),–
CN(C)C(=O)Nc1cccc(C(F)(F)F)c1,4330 nM (active),–
CCCOCC(=Nc1ccc(Cl)cc1C(F)(F)F)n1ccnc1,955 nM (active),–
CCOC(=O)CC(SP(=O)(OC)OC)C(=O)OCC (stereo not drawn),–,inactive
C=C(C)[C@H]1Cc2c(ccc3c2O[C@@H]2COc4cc(OC)c(OC)cc4[C@@H]2C3=O)O1,–,inactive
CSC1=N[C@@](C)(c2ccccc2)C(=O)N1Nc1ccccc1,7680 nM (active),–
CCOP(=S)(OCC)Oc1ccc([N+](=O)[O-])cc1,5890 nM (active),–
CC(C1CC1)C(O)(Cn1cncn1)c1ccc(Cl)cc1 (stereo not drawn),4580 nM (active),–
FC(F)C(F)(F)OCC(Cn1cncn1)c1ccc(Cl)cc1Cl (stereo not drawn),1850 nM (active),–
C[Si](Cn1cncn1)(c1ccc(F)cc1)c1ccc(F)cc1,1390 nM (active),–
CCOP(=S)(OCC)Oc1ccc2c(C)c(Cl)c(=O)oc2c1,–,inactive
C#CC(C)(C)NC(=O)c1cc(Cl)cc(Cl)c1,1430 nM (active),–
CCC(=O)Nc1ccc(Cl)c(Cl)c1,2200 nM (active),–
